The record followed here is PubChem BioAssay (NCATS).

Records with an inconclusive call do not appear. A call without a number means that no potency is given here. Active and inactive are the calls of the source. Calls come from the whole dose curve; as a rule, active = well fitted cell-killing curve with a large enough effect; inconclusive = small, poorly fitted or top-dose-only effect, or effect the other way; inactive = flat fitted curve, though single readings scatter.
Potency is the fitted concentration of half-maximal effect.

The nature of this test: UWB1.289-WTBRCA1 Cancer Cell Toxicity qHTS against the NCATS CANVASS Library (AID 1347354). The settings on record: UWB1.289-WTBRCA1 viability, CellTiter-Glo luminescence, 72 h; series mostly up to 38.3 µM. From the text:
Natural products and their derivatives continue to be wellsprings of nascent therapeutic potential. However, many laboratories have limited resources for biological evaluation, leaving their previously isolated or synthesized compounds largely or completely untested. To address this issue, the Canvass library of natural products was assembled (https://tripod.nih.gov/canvass), in collaboration with academic and industry researchers, for quantitative high-throughput screening (qHTS) across a diverse set of cell-based and biochemical assays. The pure (>85% purity by liquid chromatography/mass spectrometry [LC/MS]) Canvass library of 346 natural products were submitted by 45 academic laboratories and companies around the world. We collected pure natural products to circumvent deconvolution and structure elucidation due to time and resource limitations. The library was formatted into 1536-well plates and evaluated in 50 qHTS (in an 11-pnt concentration series) bioassays with broad scope of disease-relevant mechanisms. The resulting data set from 50 different assays was then systematically analyzed to identify overall trends and specific natural products with interesting biological activities. Reported herein are the results of each individual qHTS and their corresponding assay protocol. National Center for Advancing Translational Sciences (NCATS), Rockville, MD National Institute of Health (NIH), Bethesda, Maryland
Cancer Cell Toxicity COV-362, OV-KATE, OV-SAHO, UWB1.289, UWB1.289-WTBRCA1, HEK-293, HPAF-II, Panc-1005, SW1088, and U-118MG-screen protocol. 1. In a 1536 well, white solid bottom tissue culture plates (Corning 7494), corresponding cells (COV-362, OV-KATE, OV-SAHO, UWB1.289, UWB1.289-WTBRCA1, HEK-293, HPAF-II, Panc-1005, SW1088, or U-118MG) were dispensed in each well at a final concentration of 1000 cells / well (6uL volume) using the Multidrop Combi (Thermo Fisher Scientific) dispenser. 2. The plates were incubated for 4 hours at 37 degrees C/5% CO2/95% Rh. 3. Compounds were pin transferred (~23nL volume) via Wako Pin-tool (Wako Automation, Richmond VA) equipped with a 1536 pin head. The assay plates were treated with compounds in an 11-pnt concentration series with a final concentration range of […] to 85uM. 4. Bortezomib was used as a single dose control (0.5mM column 4, rows 1 - 32) at a final concentration of 1.9uM and as a 16pnt titration (1mM; 1:2 dilution; 16-points; n = 2; column 3, rows 1 - 32) with final concentration range of 0.1nM - 3.8uM. 5. The assay plates were incubated for 72 hours at 37 degrees C/5% CO2/95% Rh. 6. 3uL CellTiter-Glo detection reagent was then added to the plates (columns 2 - 48, rows 1 - 32) and incubated at room temperature for additional 15min. 7. Luminescence signal was acquired via the ViewLux plate reader (PerkinElmer) using a clear filter, 2 second exposure and 2x binning settings.
Background: In qHTS, concentration-response curves come from the screen itself.
In the case of `CCC(=O)CCCCC[C@@H]1NC(=O)[C@H]2CCCCN2C(=O)[C@H]([C@@H](C)CC)NC(=O)[C@H](Cc2cn(OC)c3ccccc23)NC1=O`, the Potency was 6.66 µM (active). The same measure for `CO[C@H](c1ccccc1)[C@H]1NC(=O)C(C)NC(=O)C(C[C@@H](C)CO)N(C)C(=O)[C@@H](C(O)c2cn(C(C)(C)C3CO3)c3ccccc23)NC(=O)C(C(C)C=C(C)C)NC(=O)C(CC(C)C)N(C)C(=O)C(C(C)C)NC1=O` (stereo partly specified): “inactive”.

Turning to `CC(=O)N[C@H]1CCN2CCC[C@H]12`, the Potency result is “inactive”. Take `CO[C@@H](/C=C/CC/C=C/C(=O)O)[C@@H](O)[C@H](C)/C=C(\C)[C@@H](O)[C@H](C)C(=O)CCCC1CC(=O)NC(=O)C1`: the Potency result is “inactive”. With `COc1ccc2c3c([nH]c2c1)C(C)=NCC3` the entry was “inactive”; with `CCN1C[C@]2(C)CC[C@@H](O)[C@]34C1[C@H](C[C@H]23)C12CCC(CC14)[C@](O)(CO)[C@H]2O` (stereo partly specified), “inactive”; with `C[C@]12CC(O)C3[C@@H](CCC4C[C@@H](O)CC[C@@]43CO)[C@@]1(O)CCC2C1=CC(=O)OC1` (stereo partly specified), “inactive”.

For the compound `C=C1[C@@H](C)[C@H]2[C@H](Cc3ccccc3)NC(=O)[C@]23OC(=O)/C=C/[C@H](O)CCC[C@@H](C)C/C=C/[C@H]3[C@@H]1O`, the Potency was 13.3 µM (active). The same measure for `CCCC[C@@H]1CC[C@H]2CCCC(CCC)N12` (stereo partly specified): “inactive”. With `CC=C1CN(C=O)[C@H]2C[C@@H]1[C@@H](C(=O)OC)[C@@]13CCOC21Nc1ccccc13` (stereo partly specified) the entry was “inactive”; with `NCCc1ccccc1`, “inactive”. The same measure for `CC1=CC(=O)C2=C(C)C[C@H](O)[C@@H]3[C@H](OC(=O)[C@@H]3C)[C@@H]12`: “inactive”; for `C[C@@H]1CC[C@@H](c2ccoc2)N2C[C@@]3(CC[C@@H]12)CS[C@@]1(CC[C@H]2[C@H](C)CC[C@@H](c4ccoc4)N2[C@@H]1O)C3`: 8.38 µM (active). As for `CCCCC[C@@H]1OC(=O)[C@@H](C)N(C)C(=O)[C@H](CCCCC)OC(=O)C(C)N(C)C(=O)[C@H](CCCCC)OC(=O)[C@@H](C)N(C)C(=O)[C@H](CCCCC)OC(=O)C(C)N(C)C1=O` (stereo partly specified), the Potency is 16.7 µM (active). With `CC[C@@H]1CN2CC[C@@]3(O)C(=Nc4cccc(OC)c43)[C@@H]2C[C@@H]1/C(=C\OC)C(=O)OC` the entry was “inactive”. The same measure for `COc1ccc2c(c1)[nH]c1c(C)nccc12`: “inactive”. With `CN(C)Cc1c[nH]c2ccccc12` the entry was “inactive”; with `O=C(c1ccccc1O)c1[nH]c(Cl)c(Cl)c1-n1c(C(=O)c2ccccc2O)cc(Cl)c1Cl`, 13.3 µM (active); with `CCC[C@H]1CC[C@H]2[C@H](C)CCC[C@H]2N1`, “inactive”. For `CNCCc1ccccc1`, the Potency entry was “inactive”. With `CO[C@@H](/C=C/CC/C=C/C(=O)O)[C@@H](O)[C@H](C)[C@@H](O)/C(C)=C/[C@H](C)C(=O)CCCC1CC(=O)NC(=O)C1` the entry was “inactive”. The same measure for `CN1C(=O)[C@]23CC4C(C)(C)[C@@]5(C[C@@]41CN2CC[C@@]3(C)O)C(=O)Nc1c5ccc2c1OC=CC(C)(C)O2` (stereo partly specified): “inactive”; for `COC(=O)C1=C2Nc3ccccc3[C@@]23CCN2CC(C(C)=O)C1C[C@H]23` (stereo partly specified): “inactive”; for `c1ccc2c3c([nH]c2c1)CNCC3`: “inactive”. With `CC1=CC2CC[C@@H]3[C@@H](C)C[C@H](C)[C@@H](C1)N23` (stereo partly specified) the entry was “inactive”. Take `CCN1C[C@]2(C)CC[C@H](O)[C@]34C1C(C[C@H]23)[C@@]12CC[C@H](CC14)[C@](O)(COC(=O)c1ccc(OC)c(OC)c1)[C@H]2O` (stereo partly specified): the Potency entry is “inactive”. With `CNCCc1c[nH]c2ccccc12` the entry was “inactive”; with `CNCCc1ccc(O)cc1`, “inactive”.

Take `COc1ccc(C23Oc4cc(OC)cc(OC)c4[C@](O)([C@H](c4ccccc4)C2C(=O)NCCCCNC(=O)c2ccccc2)[C@@H]3O)cc1` (stereo partly specified): the Potency entry is “inactive”.

For the compound `CC[N@@+]1([O-])C[C@]2(C)CC[C@@H](O)[C@@]34C5C[C@H]6CC[C@@]5(C(C[C@H]23)C41)[C@H](O)[C@@]6(O)CO` (stereo partly specified), the Potency result was “inactive”.

Turning to `C/C=C1/CN2CC[C@]34C(=Nc5ccccc53)[C@@H]2C[C@@H]1[C@H]4C(=O)OC`, the Potency entry was “inactive”.
